Measured values from the supplement of paper PMC10849652.
About 7,900 targets were measured; listed, in parts, are those with a hit and a random draw of the rest. About 0.6% of all pairs of compound and target were hits. A number with no mark means an inactive call.

Assays:
Assay in all cases: log2 fold change, soluble protein after heating vs DMSO (PISA); higher = thermal stabilisation; K562 cells, 10 uM, 30 min; active = over 0.2 and 3.5 SD of the protein, either way, in both replicates (recomputed)
[1] = compound: Cc1ccc(NC(=O)c2ccc(CN3CC[C@H](N(C)C)C3)c(C(F)(F)F)c2)cc1Nc1nccc(-c2cncnc2)n1 [bafetinib]
Summary of the method: (§1)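 Quantification of soluble protein used TMTpro 16plex LC-MS/MS, with channel sums equalised. Samples were the supernatant after 21,000xg for 90 min of pooled aliquots from K562 cells (2×10^6 cells/mL) treated with 10 μM compound for 30 min, heated for 3 min over 48°C-58°C, and extracted in PBS with 0.5% NP-40 at 4°C. Values, from duplicates, describe thermal stability against control samples on a log2 fold-change scale.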

[2] = compound: Cc1cccc(CC(=O)N2CCc3c2ccc(-c2cn(C)c4ncnc(N)c24)c3F)n1
Summary of the method: as §1

[3] = compound: Cc1cn(-c2cc(NC(=O)c3ccc(C)c(Nc4nccc(-c5cccnc5)n4)c3)cc(C(F)(F)F)c2)cn1 [nilotinib]
Summary of the method: as §1

[4] = compound: Cc1nc(Nc2n[nH]c3c2CN(C(=O)N[C@H](CN(C)C)c2ccccc2)C3(C)C)c2sccc2n1
Summary of the method: as §1

[5] = compound: Cc1nc(Nc2ncc(C(=O)Nc3c(C)cccc3Cl)s2)cc(N2CCN(CCO)CC2)n1 [dasatinib]
Summary of the method: as §1

[6] = compound: Cc1ncc(-c2ccnc(Nc3ccc(S(C)(=O)=O)cc3)n2)n1C(C)C
Summary of the method: as §1

[7] = compound: Cn1cc(-c2ccc3c(c2)CCN3C(=O)Cc2cccc(C(F)(F)F)c2)c2c(N)ncnc21
Summary of the method: as §1

[8] = compound: Cn1cc(-c2ccc3nnc(C(F)(F)c4ccc5ncccc5c4)n3n2)cn1
Summary of the method: as §1

[9] = compound: Cn1cncc1[C@@](N)(c1ccc(Cl)cc1)c1ccc2c(c1)c(-c1cccc(Cl)c1)cc(=O)n2C [tipifarnib]
Summary of the method: as §1

[10] = compound: FC(F)(F)c1ccc(/C=C/c2nc(COc3ccc(CCCCn4ccnn4)cc3)co2)cc1 [mubritinib]
Summary of the method: as §1

[11] = compound: NC(=O)Nc1cc(-c2cccc(F)c2)sc1C(=O)N[C@H]1CCCNC1
Summary of the method: as §1

[12] = compound: NC(=O)c1cnc(N[C@@H]2CCCC[C@@H]2N)nc1Nc1cccc(-n2nccn2)c1
Summary of the method: as §1

[13] = compound: NC1(c2ccc(-c3nc4ccn5c(=O)[nH]nc5c4cc3-c3ccccc3)cc2)CCC1
Summary of the method: as §1

[14] = compound: NCC(=O)Nc1ccc(-n2nc(C(F)(F)F)cc2-c2ccc3c(ccc4ccccc43)c2)cc1
Summary of the method: as §1

[15] = compound: Nc1ccccc1NC(=O)c1ccc(CNC(=O)OCc2cccnc2)cc1 [entinostat]
Summary of the method: as §1

[16] = compound: O=C(CCCCCCC(=O)Nc1ccccc1)NO [vorinostat]
Summary of the method: as §1

[17] = compound: O=C(CCCCCCNC(=O)c1cnc(N(c2ccccc2)c2ccccc2Cl)nc1)NO [citarinostat]
Summary of the method: as §1

[18] = compound: O=C(O)c1ccc2c(c1)nc(Nc1cccc(Cl)c1)c1ccncc12 [silmitasertib]
Summary of the method: as §1

[19] = compound: O=C1NC(=O)C(c2cnc3ccccn23)=C1c1cn2c3c(cc(F)cc13)CN(C(=O)N1CCCCC1)CC2
Summary of the method: as §1

[20] = compound: c1cc(OCCN2CCCCC2)cc(-c2n[nH]c3ccc(-c4nnc[nH]4)cc23)c1
Summary of the method: as §1

Chain of UniProt Q15738 (Q15738 whole entry, looked up): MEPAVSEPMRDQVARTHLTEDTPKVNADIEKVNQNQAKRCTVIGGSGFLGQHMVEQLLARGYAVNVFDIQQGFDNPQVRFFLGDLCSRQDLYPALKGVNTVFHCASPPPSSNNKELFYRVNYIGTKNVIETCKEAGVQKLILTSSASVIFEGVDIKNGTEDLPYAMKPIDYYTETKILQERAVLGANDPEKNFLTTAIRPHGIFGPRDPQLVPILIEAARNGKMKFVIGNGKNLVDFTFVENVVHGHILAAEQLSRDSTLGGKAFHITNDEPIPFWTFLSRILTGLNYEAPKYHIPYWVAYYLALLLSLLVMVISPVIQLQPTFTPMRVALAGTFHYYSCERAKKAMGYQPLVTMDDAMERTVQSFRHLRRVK
Chain of UniProt P03905 (P03905 whole entry, looked up): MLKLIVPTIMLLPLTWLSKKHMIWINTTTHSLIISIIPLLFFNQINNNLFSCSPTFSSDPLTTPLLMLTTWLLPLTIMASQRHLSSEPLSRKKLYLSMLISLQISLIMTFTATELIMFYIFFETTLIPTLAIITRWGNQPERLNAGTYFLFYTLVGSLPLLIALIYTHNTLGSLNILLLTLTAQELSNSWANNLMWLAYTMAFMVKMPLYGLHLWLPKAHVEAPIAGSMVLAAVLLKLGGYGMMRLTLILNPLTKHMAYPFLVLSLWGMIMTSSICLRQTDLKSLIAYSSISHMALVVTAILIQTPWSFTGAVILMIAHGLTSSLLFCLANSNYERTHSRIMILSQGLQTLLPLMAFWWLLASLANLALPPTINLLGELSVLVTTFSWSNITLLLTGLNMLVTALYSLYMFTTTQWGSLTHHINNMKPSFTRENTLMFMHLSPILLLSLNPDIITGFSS
Chain of UniProt P52948 (P52948 whole entry, looked up): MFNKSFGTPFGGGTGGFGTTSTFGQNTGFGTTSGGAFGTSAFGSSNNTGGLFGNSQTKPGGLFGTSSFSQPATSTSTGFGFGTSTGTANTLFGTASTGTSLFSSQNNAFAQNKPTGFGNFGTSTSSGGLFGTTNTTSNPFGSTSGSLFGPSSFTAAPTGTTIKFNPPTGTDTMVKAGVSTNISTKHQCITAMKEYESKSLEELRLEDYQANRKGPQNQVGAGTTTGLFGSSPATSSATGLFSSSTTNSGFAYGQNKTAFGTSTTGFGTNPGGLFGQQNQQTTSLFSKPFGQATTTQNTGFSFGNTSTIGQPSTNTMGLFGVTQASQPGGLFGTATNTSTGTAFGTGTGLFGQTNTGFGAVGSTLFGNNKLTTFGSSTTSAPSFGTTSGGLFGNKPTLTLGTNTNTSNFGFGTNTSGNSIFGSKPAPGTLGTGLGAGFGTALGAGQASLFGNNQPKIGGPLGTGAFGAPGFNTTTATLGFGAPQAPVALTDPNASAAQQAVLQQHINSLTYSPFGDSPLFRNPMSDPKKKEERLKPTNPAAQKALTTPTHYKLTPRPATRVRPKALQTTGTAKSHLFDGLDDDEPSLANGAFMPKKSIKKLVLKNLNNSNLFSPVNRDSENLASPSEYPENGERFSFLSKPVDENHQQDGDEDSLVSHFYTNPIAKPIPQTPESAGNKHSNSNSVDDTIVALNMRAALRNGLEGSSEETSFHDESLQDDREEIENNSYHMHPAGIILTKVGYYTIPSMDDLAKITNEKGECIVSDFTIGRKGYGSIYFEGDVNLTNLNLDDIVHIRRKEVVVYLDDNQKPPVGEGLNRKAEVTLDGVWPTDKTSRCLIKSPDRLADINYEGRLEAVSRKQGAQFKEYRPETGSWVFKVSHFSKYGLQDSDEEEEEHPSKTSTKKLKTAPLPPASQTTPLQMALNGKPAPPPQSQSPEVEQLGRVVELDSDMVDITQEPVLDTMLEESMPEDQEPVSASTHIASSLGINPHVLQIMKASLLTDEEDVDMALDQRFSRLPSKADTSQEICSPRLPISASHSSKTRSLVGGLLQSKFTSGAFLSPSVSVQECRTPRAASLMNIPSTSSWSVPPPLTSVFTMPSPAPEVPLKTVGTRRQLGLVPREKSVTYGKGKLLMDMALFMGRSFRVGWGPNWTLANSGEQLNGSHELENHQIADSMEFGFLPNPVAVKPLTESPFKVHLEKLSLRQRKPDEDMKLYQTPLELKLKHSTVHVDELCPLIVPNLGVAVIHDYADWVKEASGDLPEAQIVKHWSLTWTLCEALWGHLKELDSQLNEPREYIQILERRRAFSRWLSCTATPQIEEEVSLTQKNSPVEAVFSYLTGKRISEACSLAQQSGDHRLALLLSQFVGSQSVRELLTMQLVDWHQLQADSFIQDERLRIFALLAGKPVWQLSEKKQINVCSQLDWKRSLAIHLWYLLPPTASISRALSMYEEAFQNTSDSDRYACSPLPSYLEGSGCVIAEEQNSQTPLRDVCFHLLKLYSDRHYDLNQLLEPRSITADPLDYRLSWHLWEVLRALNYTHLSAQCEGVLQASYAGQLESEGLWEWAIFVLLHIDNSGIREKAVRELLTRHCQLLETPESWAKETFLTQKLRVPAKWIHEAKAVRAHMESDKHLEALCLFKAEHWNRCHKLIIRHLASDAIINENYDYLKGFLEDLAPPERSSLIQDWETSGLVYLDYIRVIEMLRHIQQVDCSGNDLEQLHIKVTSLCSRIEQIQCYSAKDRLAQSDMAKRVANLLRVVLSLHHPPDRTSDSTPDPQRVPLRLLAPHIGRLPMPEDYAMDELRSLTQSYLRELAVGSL
Chain of UniProt Q9H019 (Q9H019 whole entry, looked up): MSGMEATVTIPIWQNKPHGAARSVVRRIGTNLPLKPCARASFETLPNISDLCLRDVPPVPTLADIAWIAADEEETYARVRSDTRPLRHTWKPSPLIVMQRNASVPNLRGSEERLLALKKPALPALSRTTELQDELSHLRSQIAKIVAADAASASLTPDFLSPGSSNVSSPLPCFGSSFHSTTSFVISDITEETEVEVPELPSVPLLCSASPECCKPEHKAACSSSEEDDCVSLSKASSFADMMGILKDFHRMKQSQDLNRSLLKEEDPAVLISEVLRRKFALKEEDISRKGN
Chain of UniProt Q96IV0 (Q96IV0 whole entry, looked up): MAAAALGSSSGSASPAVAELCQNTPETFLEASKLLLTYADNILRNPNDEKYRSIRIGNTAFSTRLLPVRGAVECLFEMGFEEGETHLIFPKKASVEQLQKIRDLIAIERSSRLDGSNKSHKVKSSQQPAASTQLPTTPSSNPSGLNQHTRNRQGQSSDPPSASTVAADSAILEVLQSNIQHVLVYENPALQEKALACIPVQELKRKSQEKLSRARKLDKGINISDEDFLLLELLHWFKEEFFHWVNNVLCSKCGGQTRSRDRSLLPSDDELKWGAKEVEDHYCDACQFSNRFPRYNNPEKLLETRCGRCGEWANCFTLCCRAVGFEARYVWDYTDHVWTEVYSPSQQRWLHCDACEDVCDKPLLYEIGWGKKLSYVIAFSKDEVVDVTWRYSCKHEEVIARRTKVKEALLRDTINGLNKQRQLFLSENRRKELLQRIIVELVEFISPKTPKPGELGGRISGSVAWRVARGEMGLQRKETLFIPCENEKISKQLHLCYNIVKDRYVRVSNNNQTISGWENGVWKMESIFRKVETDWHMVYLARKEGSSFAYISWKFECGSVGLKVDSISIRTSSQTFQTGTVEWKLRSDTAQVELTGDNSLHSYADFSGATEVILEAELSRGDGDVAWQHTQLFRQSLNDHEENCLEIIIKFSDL
Chain of UniProt Q14149 (Q14149 whole entry, looked up): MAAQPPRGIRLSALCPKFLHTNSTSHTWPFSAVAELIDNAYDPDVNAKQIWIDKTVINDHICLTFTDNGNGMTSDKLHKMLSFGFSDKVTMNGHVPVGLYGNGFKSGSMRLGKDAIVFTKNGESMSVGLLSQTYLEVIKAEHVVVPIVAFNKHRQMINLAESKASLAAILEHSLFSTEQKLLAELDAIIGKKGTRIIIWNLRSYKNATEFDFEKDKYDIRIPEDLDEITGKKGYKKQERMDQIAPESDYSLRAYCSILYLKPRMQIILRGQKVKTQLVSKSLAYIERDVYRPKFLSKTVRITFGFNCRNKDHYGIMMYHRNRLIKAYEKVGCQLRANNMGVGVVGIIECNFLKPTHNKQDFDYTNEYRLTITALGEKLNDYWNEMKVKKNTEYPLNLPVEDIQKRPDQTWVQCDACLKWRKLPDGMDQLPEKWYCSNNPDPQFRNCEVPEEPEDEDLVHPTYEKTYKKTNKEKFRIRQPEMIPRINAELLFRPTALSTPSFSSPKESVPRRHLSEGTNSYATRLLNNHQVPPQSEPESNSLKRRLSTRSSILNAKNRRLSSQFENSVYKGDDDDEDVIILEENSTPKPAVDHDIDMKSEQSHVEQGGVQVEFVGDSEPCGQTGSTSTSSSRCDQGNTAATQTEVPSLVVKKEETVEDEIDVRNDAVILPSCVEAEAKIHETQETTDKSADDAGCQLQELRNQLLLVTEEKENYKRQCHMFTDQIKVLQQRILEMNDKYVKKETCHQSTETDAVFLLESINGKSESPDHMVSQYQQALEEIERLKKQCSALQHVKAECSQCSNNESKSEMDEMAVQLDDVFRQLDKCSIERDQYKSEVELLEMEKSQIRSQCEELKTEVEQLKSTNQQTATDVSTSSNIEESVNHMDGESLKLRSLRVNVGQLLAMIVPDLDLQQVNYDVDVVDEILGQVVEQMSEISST
Chain of UniProt Q5TFE4 (Q5TFE4 whole entry, looked up): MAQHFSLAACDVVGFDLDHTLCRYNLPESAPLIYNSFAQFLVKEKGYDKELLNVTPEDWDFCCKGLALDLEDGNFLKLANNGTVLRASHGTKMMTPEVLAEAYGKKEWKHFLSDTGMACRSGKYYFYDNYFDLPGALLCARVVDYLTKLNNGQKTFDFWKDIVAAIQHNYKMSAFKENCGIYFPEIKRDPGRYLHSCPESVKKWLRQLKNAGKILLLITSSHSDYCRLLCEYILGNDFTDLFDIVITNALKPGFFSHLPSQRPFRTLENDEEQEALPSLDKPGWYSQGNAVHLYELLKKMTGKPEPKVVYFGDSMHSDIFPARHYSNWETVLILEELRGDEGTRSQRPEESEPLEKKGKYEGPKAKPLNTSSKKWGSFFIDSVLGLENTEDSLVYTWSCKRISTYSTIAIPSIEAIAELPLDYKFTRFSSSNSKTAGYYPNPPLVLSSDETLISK

Target	log2 fold change [1]	log2 fold change [2]	log2 fold change [3]	log2 fold change [4]	log2 fold change [5]	log2 fold change [6]	log2 fold change [7]	log2 fold change [8]	log2 fold change [9]	log2 fold change [10]	log2 fold change [11]	log2 fold change [12]	log2 fold change [13]	log2 fold change [14]	log2 fold change [15]	log2 fold change [16]	log2 fold change [17]	log2 fold change [18]	log2 fold change [19]	log2 fold change [20]
NOP56 (UniProt O00567)	0.225	-0.099	0.098	-0.018	0.204	-0.026	-0.371	-0.18	0.201	-0.164	0.162	0.14	0.197	0.103	-0.084	0.014	-0.058	0.096	0.09	-0.156
NDUFA9 (UniProt Q16795)	-0.019	0.033	-0.056	0.005	-0.127	0.012	0.002	-0.007	-0.033	0.223 (active)	-0.025	-0.089	-0.112	-0.091	0.039	0.065	0.037	-0.016	-0.104	0.017
MRPS24 (UniProt Q96EL2)	0.283	0.183	-0.195	0.057	-0.024	0.028	-0.141	0.008	-0.035	0.186	-0.015	-0.016	-0.021	-0.086	0.001	0.04	-0.053	-0.096	-0.074	-0.105
MORC3 (UniProt Q14149)	-0.014	0.009	-0.173	0.09	-0.154	0.105	0.011	-0.026	0.006	-0.212	0.024	-0.047	-0.241	-0.22	-0.021	-0.159	-0.118	0.201	-0.066	0.089
NSDHL (UniProt Q15738)	0.006	0.014	0.033	-0.021	0.054	0.001	0.11	0.133	0.029	0.164	-0.14	-0.061	0.11	-0.033	-0.018	-0.04	0.023	-0.023	-0.027	0.02
MRPS35 (UniProt P82673)	0.038	0.115	-0.134	0.088	-0.004	-0.071	-0.039	0.017	0.024	0.091	0.035	-0.07	-0.082	0.012	-0.027	0.088	-0.011	-0.119	-0.033	-0.03
NCL (UniProt P19338)	0.272	0	-0.033	0.026	0.209	0.051	-0.445	-0.237	0.225	-0.325	0.015	0.024	0.331	0.156	-0.093	-0.018	-0.105	0.2	0.147	-0.171
NUP85 (UniProt Q9BW27)	-0.088	0.02	-0.027	-0.115	-0.068	-0.013	-0.009	-0.002	-0.031	0.026	0.01	-0.014	-0.092	-0.035	-0.011	0.021	0.031	0.047	-0.041	-0.041
NT5DC1 (UniProt Q5TFE4)	0.043	0.004	0.099	0.069	0.033	-0.016	0.045	0.069	-0.043	0.001	-0.057	-0.052	-0.003	-0.012	-0.037	-0.013	0.003	0.025	-0.038	0.236 (active)
NGLY1 (UniProt Q96IV0)	0.039	0.055	-0.068	-0.038	-0.064	0.021	-0.009	-0.034	-0.067	-0.062	-0.073	0.059	-0.151	-0.109	0.025	0.008	0.079	0.079	0.059	-0.059
MRPL46 (UniProt Q9H2W6)	0.06	0.014	-0.03	-0.002	-0.006	-0.016	-0.019	0.06	0.095	-0.003	-0.067	0.009	0.023	-0.014	-0.003	0.011	0.007	0.005	0.028	-0.062
NNT (UniProt Q13423)	-0.02	0.056	-0.005	-0.006	-0.02	-0.018	0.071	0.037	-0.034	0.021	-0.007	-0.037	-0.062	-0.029	0.006	0.025	0.018	-0.027	-0.041	0.024
PAAF1 (UniProt Q9BRP4)	-0.011	-0.01	-0.084	0.058	-0.051	-0.026	0.018	0.016	-0.03	0.017	0.028	-0.011	-0.078	0.019	0.006	-0.013	-0.003	-0.001	0.014	-0.025
OTUD6B (UniProt Q8N6M0)	-0.014	0.105	-0.114	-0.067	-0.142	-0.031	0.044	0.067	-0.039	-0.02	-0.122	-0.121	-0.167	-0.064	0.022	0.215	-0.013	0.059	-0.065	-0.053
MON2 isoform 5 (UniProt Q7Z3U7)	-0.001	0.026	-0.053	-0.012	-0.132	0.082	0.008	0.006	-0.071	-0.03	-0.023	0.012	-0.107	-0.038	-0.003	0.097	0.056	0.021	-0.006	-0.003
MRPS27 isoform 2 (UniProt Q92552)	0.181	0.099	-0.083	0.021	-0.104	-0.049	0.022	0.033	-0.112	0.119	0.067	-0.015	-0.105	-0.007	0.011	0.104	0.08	-0.04	0.049	-0.012
MT-ND4 (UniProt P03905)	-0.016	-0.118	0.006	-0.033	-0.009	-0.003	-0.004	-0.045	0.173	0.05	0.052	0.038	-0.046	-0.074	0.099	0.261	0.198	-0.011	0.088	-0.057
OGFOD1 (UniProt Q8N543)	-0.042	-0.033	-0.015	0.039	-0.009	-0.021	0.01	0.078	-0.05	-0.04	0.015	0.021	-0.08	-0.056	-0.002	0.005	0.012	0.02	-0.072	-0.006
MRPS10 (UniProt P82664)	0.057	0.119	-0.097	0.006	-0.005	-0.046	0.002	-0.096	-0.104	0.1	-0.014	0.004	-0.052	0.011	-0.033	0.057	0.07	-0.048	0	-0.08
NUP98 (UniProt P52948)	-0.008	0.018	-0.034	-0.062	-0.077	-0.044	-0.026	-0.075	0.005	0	0.018	-0.086	-0.025	-0.076	0	0.052	0.028	0.072	0.001	-0.073
NBN (UniProt O60934)	-0.021	0.031	0.018	-0.198	-0.171	0.048	0.031	0.064	-0.016	0.131	-0.021	-0.037	-0.078	-0.067	0.127	0.091	0.009	-0.055	-0.104	0
MRPS6 (UniProt P82932)	0.062	0.159	-0.146	0.062	-0.02	-0.009	0.007	0.148	-0.106	0.112	0.023	0.009	-0.133	0.003	0.03	0.108	0.079	-0.036	-0.042	-0.031
MTFR1L (UniProt Q9H019)	-0.1	0.305	0.014	-0.32	-0.167	-0.038	0.07	0.001	-0.062		-0.069	-0.079		-0.005	0.069	0.356			-0.014	
OXA1L (UniProt Q15070)	-0.152	-0.032	0.013	-0.019	-0.01	-0.029	0.013	0.038	0.004	0.003	0.019	-0.021	-0.04	-0.025	-0.021	0.005	0.017	0.02	-0.038	0.113
